Screening results deposited in PubChem by several laboratories.
Rtt109 Vps75 – inhibitors of C. albicans Rtt109/Vps75 HAT, primary screen, biochemical, ThioGlo CoA-SH fluorescence, plate reader; AID 540336, 2011; inhibition, % at 34.9 µM; Histone acetyltransferase RTT109 (Candida albicans (strain SC5314 / ATCC MYA-2876)), …; purified Rtt109/Vps75, 4 h; hit rate 0.16% among 330,000;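 active = inhibition of at least 50% in every replicate; inconclusive = best replicate reaches 50% inhibition but some replicates fall short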
Target sequence (Q5AAJ8 whole entry, looked up): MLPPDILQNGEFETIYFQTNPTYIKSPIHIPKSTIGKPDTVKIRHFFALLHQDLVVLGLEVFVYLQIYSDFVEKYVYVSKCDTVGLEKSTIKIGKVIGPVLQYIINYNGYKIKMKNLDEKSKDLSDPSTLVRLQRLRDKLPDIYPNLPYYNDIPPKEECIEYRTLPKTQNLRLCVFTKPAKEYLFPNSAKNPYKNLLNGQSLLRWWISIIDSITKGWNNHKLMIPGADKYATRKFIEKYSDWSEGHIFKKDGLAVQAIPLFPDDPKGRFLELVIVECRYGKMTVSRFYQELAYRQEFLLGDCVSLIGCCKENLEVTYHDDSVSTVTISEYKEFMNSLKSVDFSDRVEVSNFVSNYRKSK
ABHD5 PLIN5 PPI – ABHD5-PLIN5 interaction inhibitors, primary screen, cell lysate, split luciferase complementation, luminescence | Perilipin-5 (Homo sapiens) + 1-acylglycerol-3-phosphate O-acyltransferase ABHD5 (Homo … | Split G. princeps luciferase complementation, 4 h | inhibition, % at 4 µM | hit rate 0.78% among 360,000;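 active = inhibition above the mean inhibition across every tested compound plus 3 SD, cut at about 22% in these data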
rCAG binder – binders of r(CAG) RNA repeats, primary screen, biochemical, fluorescence. r(CAG) RNA repeat, TO-PRO-1 dye displacement fluorescence. inhibition, % at 3 µM. hit rate 1.3% among 370,000. AID 651821, 2012;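 active = inhibition above the plate cutoff, the mean of all test compounds on that plate plus 3 SD, cut at about 35% in these data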;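 also: higher means more dye released from RNA so lower well fluorescence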
ALR inh – inhibitors of human ALR sulfhydryl oxidase, primary screen, biochemical, H2O2 detection, HRP-luminol luminescence, single point | inhibition, % (no concentration beside the values) | AID 485317, 2010 | purified ALR, DTT oxidation | hit rate 3.8% among 290,000;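 active = mean replicate inhibition above about 79%, with every replicate also reaching it, limit read from the data; inconclusive = only one of the two criteria met; inactive = mean below limit and not every replicate reaching it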
Target sequence (P55789 whole entry, looked up): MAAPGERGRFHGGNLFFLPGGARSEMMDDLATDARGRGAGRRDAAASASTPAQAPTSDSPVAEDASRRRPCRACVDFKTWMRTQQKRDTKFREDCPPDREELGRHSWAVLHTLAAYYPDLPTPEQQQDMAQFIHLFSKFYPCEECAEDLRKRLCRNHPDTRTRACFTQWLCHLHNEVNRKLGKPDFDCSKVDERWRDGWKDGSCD
LANA-H2B inh – blockers of LANA interaction with H2A/H2B – biochemical, FP readout, HTS, primary screen; AID 2629, 2010; hit rate 0.6% among 320,000; cell-free LANA-H2A/H2B peptide, fluorescence polarization; inhibition, % (concentration not given with the values); Protein LANA1 (Human herpesvirus 8 type P (isolate GK18)), Q9QR71; in the data active = inhibition mostly above about 10%, no sharp cut-off; inactive = mostly below about 6.7%
PRMT1 inh – PRMT1 methyltransferase inhibitors, primary screen, biochemical, fluorescence polarization; hit rate 1.3% among 370,000; inhibition, % at 2.79 µM; Protein arginine N-methyltransferase 1 (Homo sapiens), Q99873; recombinant PRMT1, activity-based probe fluorescence polarization;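 active = inhibition above about 21% made by adding two undisclosed values, limit read from the data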
Large screens that a line does not name were inactive; ! = not confirmed by another sample. Only some compounds are listed: those with a hit (about 5.9% of all), similar ones and a draw of the others.

COc1cccc(N2CCC(N3CCN(C)C(CCO)C3)CC2)c1 (stereo not given)	ALR inh 94
CC(C)=C(NC(=O)c1ccccc1)C(=O)N/N=C/c1ccc(O)cc1	ALR inh 99
Cc1cc(SCC(=O)N/N=C/c2ccc(O)c(O)c2O)c(C)cc1Br	rCAG binder 55, ALR inh 95, PRMT1 inh 35
OCC(O)CN1CCN(c2ccccc2)CC1 (stereo not given)	ALR inh inconclusive
COc1ccc(NC(=S)Nc2ccc3nsnc3c2)cc1	Rtt109 Vps75 54, ABHD5 PLIN5 PPI 23
Nc1ccc(Oc2ccc3c(c2)OCO3)cc1	ALR inh 99
CCOC(=O)[C@]12CCCC=C1N(CCc1ccc(Cl)cc1)C(=O)[C@@H]2CC(=O)NCCC(C)C	none (no result: Rtt109 Vps75, ABHD5 PLIN5 PPI, ALR inh, LANA-H2B inh)
O=C(NC(=S)NNC(=O)c1ccccc1[N+](=O)[O-])c1ccccc1	ALR inh 96
COc1ccc(N2CCN(CCCn3c(=S)[nH]c4ccccc4c3=O)CC2)cc1	ALR inh 94.9 (no result: Rtt109 Vps75)
O=C(c1cc2ccccc2o1)N1CCN(Cc2nc3ccccc3s2)CC1	none (no result: Rtt109 Vps75, ALR inh, LANA-H2B inh)
COc1ccc(-c2cc(-c3nnc(SCC(=O)Nc4ccc(-c5nc6ccc(C)cc6s5)cc4)n3N)[nH]n2)cc1	none (no result: Rtt109 Vps75, ABHD5 PLIN5 PPI, ALR inh, LANA-H2B inh)
COCCn1c(SCC(=O)OCc2ccccc2)nc2c1c(=O)[nH]c(=O)n2C	ALR inh 98
CCS(=O)(=O)NCC(c1ccco1)N1CCN(c2ccccc2)CC1 (stereo not given)	ALR inh 93
O=C(NNS(=O)(=O)c1ccc(C(=O)NC2CCCC2)cc1)c1ccncc1	ALR inh 99
COc1ccc(/C=N/NC(=O)Cn2nnc3ccccc32)cc1OC	none
O=C(COc1ccc(Cl)cc1Cl)NNC(=S)NC(=O)c1ccco1	none (no result: ALR inh)
COc1ccc2nc(N3CCCCC3)c(/C=C3\SC(=S)NC3=O)cc2c1	none
O=C(N/N=C/c1ccncc1)c1ccncc1	none (no result: ALR inh, LANA-H2B inh)
CCOC(=O)CN1C(=O)S/C(=C\c2ccc(-c3cccc(C(=O)O)c3C)o2)C1=O	none (no result: Rtt109 Vps75)
O=C(NNC(=S)NC(=O)c1cccc([N+](=O)[O-])c1)c1ccc(Br)cc1	ALR inh 96
CCOC(=O)c1ccc(N=Cc2nc(-c3ccccc3)oc2OC(C)=O)cc1	ALR inh 94
O=C1CCC(=O)N1c1ccccc1	none
N#CC1(C#N)COC23CCCCC2C1(C#N)C(=N)O3 (stereo not given)	PRMT1 inh 22
Cc1nc2ccccn2c1C(=O)NNC(=S)Nc1ccccc1	ALR inh 97
C=CCn1c(SCc2nc3sc(C(=O)O)c(C)c3c(=O)[nH]2)nnc1-c1ccc(C(C)(C)C)cc1	ALR inh 98
CC1(C)CC(=O)C(C=NCCc2ccc(O)cc2)=C(O)C1	ALR inh 96
CCCN(C)C1CN(Cc2cn(Cc3cccc(C(F)(F)F)c3)nn2)S(=O)(=O)C1 (stereo not given)	none (no result: Rtt109 Vps75, ALR inh, LANA-H2B inh)
C/C(CC(=O)Nc1ccc2c(c1)OCCO2)=N\NC(=O)Cc1ccc(Cl)cc1	none
C[C@@H]1[C@@H](O)C[C@@]2(C[C@H](O)c3cc(Cl)cc(Cl)c3O2)O[C@H]1c1ccccc1Cl	none (no result: Rtt109 Vps75, ABHD5 PLIN5 PPI, ALR inh, LANA-H2B inh)
O=C(O)c1cccc(NC(=O)c2cccc(S(=O)(=O)Nc3cccc([N+](=O)[O-])c3)c2)c1	ALR inh 76
CCN(CC)C(=O)C1=C(C)N(CCC2=CCCCC2)C(=O)C(CC(=O)NCCCN(C)C)C1 (stereo not given)	none (no result: Rtt109 Vps75, ALR inh, LANA-H2B inh)
Cc1ccc2occ(/C=N/NC(=O)c3ccc(O)cc3)c(=O)c2c1	ALR inh 97.7
COc1cc(C2N(c3ccccc3)CCN2c2ccccc2)ccc1OC(C)=O	ALR inh 94
C#CCN1C[C@@]2(O)CC[C@@H](O)[C@@H](OC)[C@@H]2[C@@]1(C)[C@H](O)CC=C(C)C	none (no result: Rtt109 Vps75, ABHD5 PLIN5 PPI, ALR inh, LANA-H2B inh)
CC1CCN(c2ccc3c(c2)S(=O)(=O)c2cccc(C(=O)NC4CC4)c2C3=O)CC1	none
COc1cc2c(cc1OC)-c1cc3ccc4c(c3c[n+]1CC2)OCO4	PRMT1 inh 57 (no result: ALR inh)
N#CC1(NC(=O)COC(=O)c2nc(Cl)c(Cl)c(N)c2Cl)CCCCC1	LANA-H2B inh 14
Nc1cccc(-c2cn3cccnc3n2)c1	ALR inh 99.1
Cc1cc(N2CCN(C(=O)OC(C)(C)C)C[C@H]2C)ccc1N1C[C@@H](C)O[C@@H](C)C1	none (no result: Rtt109 Vps75, ABHD5 PLIN5 PPI, ALR inh, LANA-H2B inh)
Cn1cc(SCC(=O)NCC2CCCO2)c2ccccc21 (stereo not given)	ALR inh 97
COc1cccc(-n2ccnc2SCC(=O)Nc2ccccc2)c1	none
CC1CC2(CC(CN(C3CCCCC3)C3CCCCC3)OC2=O)C(=O)O1 (stereo not given)	none (no result: Rtt109 Vps75, rCAG binder, ALR inh, LANA-H2B inh, PRMT1 inh)
C#CCCN([C@@H](CC(C)C)C(=O)OC)S(=O)(=O)c1ccc(F)cc1Br	none (no result: Rtt109 Vps75, ABHD5 PLIN5 PPI, ALR inh, LANA-H2B inh)
CNC(=O)Nc1nnc(C(C)(C)C)s1	none (no result: ALR inh)
CC(=O)[C@@]1(O)CC[C@H]2[C@@H]3C[C@H](C)C4=CC(=O)C=C[C@]4(C)[C@@]3(F)[C@@H](O)C[C@@]21C	LANA-H2B inh 18! (no result: ALR inh)
Cc1[nH]c2ccccc2c1Cc1n[nH]c(=S)o1	ALR inh 96
c1ccc(C[C@H]2CN=C(Nc3ccccc3)N2CC2CCCC2)cc1	none (no result: Rtt109 Vps75, ALR inh, LANA-H2B inh)
COc1ccc2nc(S(=O)Cc3ncc(C)c(OC)c3C)[nH]c2c1 (stereo not given)	ALR inh 98
c1ccc(SSc2ccccn2)nc1	ABHD5 PLIN5 PPI 35 (no result: rCAG binder, PRMT1 inh)
O=C(NCCc1ccccc1)OCc1cn(-c2ccccc2Cl)nn1	none (no result: Rtt109 Vps75, ABHD5 PLIN5 PPI, ALR inh, LANA-H2B inh)
O=C(Nc1nnc(COc2ccccc2F)s1)Nc1ccccc1F	none
COCCn1c(SCC(=O)Nc2cccc(C)c2)nnc1C(C)C	none (no result: ALR inh)
Cc1ccc(S(=O)(=O)Nc2cc(C)c(O)c(S(=O)(=O)c3ccc(C)cc3)c2)cc1	none
CC1OC(CCc2cccc(Cl)c2)Cc2[nH]c(=S)[nH]c(=O)c21 (stereo not given)	none (no result: Rtt109 Vps75, ALR inh, LANA-H2B inh)
COc1ccccc1CNC(=O)C1(C)CCN1C(=O)C1(c2ccccc2)CC1 (stereo not given)	none (no result: Rtt109 Vps75, ALR inh, LANA-H2B inh)
O=C(NC1CCC(O)CC1)c1ccc(NS(=O)(=O)c2cccc([N+](=O)[O-])c2)cc1 (stereo not given)	LANA-H2B inh 24
O=c1cccc(-c2ccc3ccccc3c2)o1	none (no result: Rtt109 Vps75, ALR inh, LANA-H2B inh)
Cc1cccc(CSC2=NCCN2C(=O)c2ccc(S(=O)(=O)N(C)C)cc2)c1	none
Cc1csc(NC(=O)CSc2nc(=O)n(CCN(C)C)c3c2CCCC3)n1	ALR inh 97.5
COc1ccccc1N1CCN(C2CC(=O)N(c3cccc(Cl)c3)C2=O)CC1 (stereo not given)	LANA-H2B inh 21
